Experiment [1] can be described thus: Viability qHTS for spleen associated tyrosine kinase inhibitor (SYKi) naive MV4-11 cells (AID 1963823). Also: nearly all actives have a fitted effect of over 40% in size. Also: potency is read from the fitted curve at half-maximal effect. To be noted: MV4-11 AML viability, CellTiter-Glo luminescence, 72 h; series mostly up to 45 µM. An outline of the steps:
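Seeding of 500 SYKi-naive MV4-11 cells per well onto pre-dispensed compounds preceded a 72 hr incubation at 37 C. Luminescent CellTiter-Glo signal, read after 10 min at room temperature, reflected viable cells.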
In general terms: Quantitative high-throughput screening tests each substance at several concentrations.

Experiment [2] in a line: Viability qHTS for spleen associated tyrosine kinase inhibitor (SYKi) drug resistant MV4-11 cells (AID 1963824). Also: nearly all actives have a fitted effect of over 35% in size. Also: potency is read from the fitted curve at half-maximal effect. To be noted: SYKi-resistant MV4-11 viability, CellTiter-Glo, 72 h; series mostly up to 45 µM. An outline of the steps:
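CellTiter-Glo luminescence, read 10 min after reagent addition, reports viability after a 72 hr compound exposure. Cells are an MV4-11 line made resistant to SYK inhibition, seeded at 500 per well onto compound-containing plates.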

Experiment [3] in a line: Quantitative highthroughput screen to assess conditional lethalithy of NOMO1 cells grown in RPMI1640 with untreated serum (RPMI+s) (AID 1963876).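 Also: 100% = DMSO wells and 0% = empty wells without cells; nearly all actives have a fitted effect of over 35% in size.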 As to conditions: NOMO1 AML cells in RPMI+serum, CellTiter-Glo viability, 48 h; series mostly up to 45.8 µM. An outline of the steps: (§1)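 Each medium arm—HPLM with 10% dialyzed FBS, or RPMI1640 with 5 mM glucose and 10% untreated or dialyzed FBS—was screened against an 11-point, 3-fold compound titration for 48 h at 37 °C, with CellTiter-Glo luminescence as endpoint.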
A general note: In ATP-based viability assays light output follows the ATP content of the culture.

Experiment [4] can be described thus: Quantitative highthroughput screen to assess conditional lethalithy of NOMO1 cells grown in RPMI1640 with dialyzed fetal bovine serum (RPMI+ds) (AID 1963877).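 Also: 100% = DMSO control wells and 0% = empty wells; nearly all actives have a fitted effect of over 30% in size.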 To be noted: NOMO1 in RPMI+dialyzed FBS viability, ATP luminescence, 48 h; series mostly up to 45.8 µM. The method in brief:
as §1

The nature of experiment [5]: Quantitative highthroughput screen to assess conditional lethalithy of NOMO1 cells grown in Human Plasma-Like Medium with dialyzed fetal bovine serum (HPLM+ds) (AID 1963878).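 Also: 100% = DMSO wells and 0% = empty wells on each plate; nearly all actives have a fitted effect of over 35% in size.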 As to conditions: NOMO1 AML cells in HPLM+ds, CellTiter-Glo viability, 48 h; series mostly up to 45.8 µM. The method in brief:
as §1

Experiment [6] is described as follows: Quantitative highthroughput screen to assess conditional lethalithy of P12 Ichikawa cells grown in Human Plasma-Like Medium with dialyzed fetal bovine serum (HPLM+ds) (AID 1963879). Also: nearly all actives have a fitted effect of over 35% in size. As to conditions: ATP luminescence, 48 h; Potency: viability; series mostly up to 45.8 µM. An outline of the steps:
as §1

Experiment [7] in a line: Quantitative highthroughput screen to assess conditional lethalithy of P12 Ichikawa cells grown in RPMI1640 with dialyzed fetal bovine serum (RPMI+ds) (AID 1963880). As to conditions: ATP luminescence, 48 h; Potency: P12-Ichikawa viability; series mostly up to 45.8 µM. An outline of the steps:
as §1

Experiment [8] can be described thus: Quantitative highthroughput screen to assess conditional lethalithy of P12 Ichikawa cells grown in RPMI1640 with untreated serum (RPMI+s) (AID 1963881). To be noted: ATP luminescence, 48 h; Potency: viability; series mostly up to 45.8 µM. The method in brief:
as §1

A short description of experiment [9]: Quantitative highthroughput screen to assess conditional lethalithy of SEM cells grown in Human Plasma-Like Medium with dialyzed fetal bovine serum (HPLM+ds) (AID 1963882). Also: nearly all actives have a fitted effect of over 35% in size. To be noted: SEM B-ALL cells in HPLM+ds, CellTiter-Glo viability, 48 h; series mostly up to 45.8 µM. An outline of the steps: as §1
A short description of experiment [10]: Quantitative highthroughput screen to assess conditional lethalithy of SEM cells grown in RPMI1640 with unreated serum (RPMI+s) (AID 1963883). To be noted: SEM B-ALL cells, CellTiter-Glo viability, 48 h; series mostly up to 45.8 µM. The method in brief: as §1
The nature of experiment [11]: Cellular viability qHTS for adrenocortical cancer (ACC) cell line SW-13 (AID 1963989).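 Also: cells grown in serum-free medium with ITS supplement; % is scaled to controls: 0 for no effect and ±100 for the full control effect; nearly all actives have a fitted effect of over 65% in size.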 To be noted: SW-13 ACC cells viability, CellTiter-Glo, 48 h; activity (max response): hits give low values. The method in brief:
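Viability was read as CellTiter-Glo luminescence after 48 h compound treatment (up to 46 uM final) of SW-13 cells grown serum-free; titration curves were fit with a four-parameter logistic model to give IC50 and efficacy.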

The nature of experiment [12]: Cellular viability qHTS for adrenocortical cancer (ACC) cell line NCI-H295R (AID 1963990).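 Also: 0% = DMSO only wells and -100% = full killing with cytotoxic reference compound; nearly all actives have a fitted effect of over 60% in size.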 To be noted: CellTiter-Glo ATP luminescence, 48 h; series mostly up to 46.1 µM. An outline of the steps: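 CellTiter-Glo ATP luminescence, read 48 h after compound addition, measured viability of NCI-H295R adrenocortical cells grown serum-free with ITS. Final concentrations spanned up to 46 uM. Data normalized to DMSO and doxorubicin, fitted for IC50 and maximal response.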

Each structure is given as a SMILES string. Inconclusive results are not listed. Some structures have more than one record in an assay (separate samples or runs), and their calls can disagree. Values without a mark were called inactive. Activity calls are given as the source filed them. Calls follow the shape of the dose curve; as a rule, active = well fitted curve in the direction sought with a large enough effect; inconclusive = small, poorly fitted or top-dose-only effect, or another doubt; inactive = no such curve, though single readings can be large; an effect the other way counts as inactive or inconclusive.

In the case of `CCC(C)C(C(=O)O)N1Cc2c(OCC=C(C)C)c(C)c(OC)c(C(=O)O)c2C1=O` (stereo unspecified), the Potency entry in experiment [1] is “inactive”.

As for `C=CC(C)(O)CO[C@@H]1O[C@H](CO)[C@@H](O)[C@H](O)[C@H]1O` (stereo partly specified), the Potency entry in experiment [1] and in experiment [2] was “inactive” each time.

For `Cc1occc(=O)c1O[C@@H]1O[C@H](CO)[C@@H](O)[C@H](O)[C@H]1O`, the Potency result in [1] and in experiment [2] was “inactive” each time.

With `C/C(=C\CCC(C)C1CC(O)C2(C)C3CCC4C(C)(C)C(OC5OCC(O)C(O)C5O)CCC45CC35CC(O)C12C)C(=O)O` (stereo unspecified), the Potency result in [1] and in experiment [2] was “inactive” in each case.

For `Cn1c(CNc2ccc(C(=N)N)cc2)nc2cc(C(=O)N(CCC(=O)O)c3ccccn3)ccc21`, the Potency in experiment [1] was 4.61 µM (active); in experiment [2] it was 4.11 µM (active). Moreover, the viability (% of control) in [1] was 81.5% [at 0.588 µM]. The viability, % of control in [2] is 94.3% [at 0.588 µM]. Further, the Potency entry in experiment [3], in [4], in [5], in experiment [6], in experiment [7] and in experiment [8] was “inactive” throughout. Further, the Potency entry in [9] and in experiment [10] was “inactive” throughout. Further, the activity (max response) in experiment [11] was 9.7%. Also, the activity change, negative = viability loss in [12] was 15.5% [at 0.587 µM].

As to `C=C1C(=O)OC2CC(C)=C(C(C)CCCO)C(O)C12` (stereo unspecified), in experiment [1], the Potency entry was “inactive”.

Regarding `CC(=O)[C@H]1CC[C@H]2[C@@H]3CC=C4C[C@@H](OS(=O)(=O)O)CC[C@]4(C)[C@H]3CC[C@]12C`, the Potency entry in experiment [1] was “inactive”.

Regarding `C[C@@H]1C[C@H]2O[C@@H]2/C=C\C=C\C(=O)Cc2c(Cl)c(O)cc(O)c2C(=O)O1`, in experiment [1], the Potency was 0.0321 µM (active) and the viability (% of control) is 9.93% [at 9.25 µM]. In addition, the Potency in [2] is 0.0718 µM (active).

These data come from PubChem BioAssay (NCATS).
